# Activity calls are given as the source filed them. The calls were made as follows: active = hit-call score of the fitted dose curve at least 0.9, where 1 is the maximum; inactive = score below 0.9.
# What was measured:
# [1] = molecular target: Transcription factor E2F1 (Homo sapiens) (UniProt Q01094); test: ATG_E2F_CIS: Attagene CIS-FACTORIAL HepG2 Assay for human E2F Transcription Factor 1 (AID 2282935); settings: HepG2 Attagene cis-reporter, E2F reporter RNA transcripts; actives raise or lower the signal
# Sequence of Transcription factor E2F1 (Homo sapiens) (Q01094 whole entry, looked up): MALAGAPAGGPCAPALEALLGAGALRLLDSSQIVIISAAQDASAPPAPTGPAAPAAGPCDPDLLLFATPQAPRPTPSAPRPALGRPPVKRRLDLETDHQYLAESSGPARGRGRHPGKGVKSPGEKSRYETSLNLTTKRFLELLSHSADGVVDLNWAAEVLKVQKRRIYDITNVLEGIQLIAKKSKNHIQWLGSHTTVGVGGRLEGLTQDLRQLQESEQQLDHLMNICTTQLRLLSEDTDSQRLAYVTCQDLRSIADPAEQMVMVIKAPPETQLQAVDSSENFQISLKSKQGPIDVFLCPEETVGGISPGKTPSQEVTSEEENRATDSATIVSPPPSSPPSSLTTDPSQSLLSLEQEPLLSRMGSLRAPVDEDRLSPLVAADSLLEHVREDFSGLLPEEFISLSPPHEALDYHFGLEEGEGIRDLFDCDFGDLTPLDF
# How it was run: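 Cis-element reporter mRNA induction in transiently transfected HepG2, 24 h exposure. Activity fitted in both directions relative to DMSO negative control.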
# [2] = ATG_E_Box_CIS: Attagene CIS-FACTORIAL HepG2 Assay for human Enhancer Box (E-box) (AID 2282936); settings: HepG2 E-box cis-reporter transcription, actives raise or lower the signal
# How it was run: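 Cells: HepG2 (human liver), transient MRTU transfection. Exposure 24 h. RNA → oligo(dT) RT → PCR → 6-FAM label → HpaI → CE. Activity fitted both directions relative to DMSO.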
# [3] = ATG_EGR_CIS: Attagene CIS-FACTORIAL HepG2 Assay for human Early Growth Response 1 (EGR1) (AID 2282938); settings: HepG2 Attagene CIS-FACTORIAL EGR reporter mRNA; actives raise or lower the signal
# How it was run: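 Read-out: fluorescent reporter-mRNA fragments resolved by capillary electrophoresis after RT-PCR, 24 h post-dose in transiently transfected HepG2. Endogenous transcription-factor activity reported via cis-element-regulated reporter units; gain or loss fitted relative to DMSO.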
# [4] = ATG_M_19_CIS: Attagene CIS-FACTORIAL HepG2 Assay for M19 Transcription Factor (Internal Marker) (AID 2282939); settings: HepG2 Attagene CIS-FACTORIAL M19 internal marker reporter; actives raise or lower the signal
# How it was run: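 HepG2 cells transiently transfected with cis-regulated multiplexed reporter units, dosed 24 h. Reporter mRNA quantified by RT-PCR and capillary electrophoresis; internal background marker fitted bidirectionally versus DMSO.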
# [5] = ATG_ERE_CIS: Attagene CIS-FACTORIAL HepG2 Assay for Estrogen Response Element (ERE) (AID 2282940); settings: HepG2 ERE cis-reporter, Attagene RNA transcript; actives raise or lower the signal
# How it was run: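 HepG2 cells transiently transfected with multiplexed cis-element reporter units, measuring endogenous transcription factor activity; ERE reporter mRNA quantified after 24 h exposure by RT-PCR, fluorescent labelling, HpaI digestion and capillary electrophoresis. Bidirectional change versus DMSO.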
# [6] = ATG_Ets_CIS: Attagene CIS-FACTORIAL HepG2 Assay for human Erythroblast Transformation Specific (ETS) (AID 2282941); settings: HepG2 ETS cis-reporter transcription, actives raise or lower the signal
# How it was run: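 HepG2 cells transiently transfected with cis-promoter reporter transcription units were dosed for 24 h; reporter mRNA was measured by RT-PCR, 6-FAM primer extension, HpaI digestion and capillary electrophoresis, with bidirectional fitting against DMSO baseline.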
# [7] = molecular target: Hepatocyte nuclear factor 3-beta (Homo sapiens) (UniProt Q9Y261); test: ATG_FoxA2_CIS: Attagene CIS-FACTORIAL HepG2 Assay for human Forkhead box A2 (FOXA2) (AID 2282942); settings: HepG2 cis-reporter transcription factor activity, 24 h; actives raise or lower the signal
# Sequence of Hepatocyte nuclear factor 3-beta (Homo sapiens) (Q9Y261 whole entry, looked up): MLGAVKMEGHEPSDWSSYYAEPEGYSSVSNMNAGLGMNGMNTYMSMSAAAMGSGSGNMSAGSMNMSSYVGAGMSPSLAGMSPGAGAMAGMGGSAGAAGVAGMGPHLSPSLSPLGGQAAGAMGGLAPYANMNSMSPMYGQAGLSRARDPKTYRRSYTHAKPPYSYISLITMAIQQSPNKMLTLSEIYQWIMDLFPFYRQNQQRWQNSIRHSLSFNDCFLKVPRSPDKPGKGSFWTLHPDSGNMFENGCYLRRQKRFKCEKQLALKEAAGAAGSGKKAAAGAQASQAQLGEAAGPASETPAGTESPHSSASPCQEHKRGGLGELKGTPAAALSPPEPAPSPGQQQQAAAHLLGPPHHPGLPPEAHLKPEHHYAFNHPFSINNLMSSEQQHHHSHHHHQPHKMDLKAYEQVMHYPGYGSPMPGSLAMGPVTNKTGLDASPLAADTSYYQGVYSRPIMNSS
# How it was run: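 Readout: fluorescent reporter transcripts resolved by capillary electrophoresis after RT-PCR. Transiently transfected HepG2, 24 h compound exposure, endogenous TF activity at cis promoter elements. Gain or loss of signal fitted relative to DMSO.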
# [8] = ATG_FoxO_CIS: Attagene CIS-FACTORIAL HepG2 Assay for human Forkhead box O (FoxO) (AID 2282943); settings: HepG2 Attagene cis-reporter, FoxO element, mRNA; actives raise or lower the signal
# How it was run: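 Endogenous transcription factor activity read from multiplexed cis-promoter reporter transcripts in transiently transfected HepG2, 24 h after dosing. Reporter RNA measured via RT-PCR plus capillary electrophoresis of FAM-labeled products; gain or loss relative to DMSO.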
# [9] = ATG_GATA_CIS: Attagene CIS-FACTORIAL HepG2 Assay for human GATA Binding Protein (AID 2282944); settings: HepG2 GATA cis-element reporter, Attagene multiplex mRNA; actives raise or lower the signal
# How it was run: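 HepG2 cells transiently transfected with multiplexed cis-element reporter units measure endogenous GATA activity; after 24 h compound exposure, reporter mRNA quantified by RT-PCR and capillary electrophoresis. Changes fitted in both directions vs DMSO.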
# [10] = ATG_GLI_CIS: Attagene CIS-FACTORIAL HepG2 Assay for human Zinc Finger Protein GLI1 (AID 2282945); settings: HepG2, Attagene cis-factorial reporter mRNA, GLI element; actives raise or lower the signal
# How it was run: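 Bidirectional curve fits relative to DMSO, using reporter mRNA levels from RT-PCR plus capillary electrophoresis. Cells were HepG2 transiently carrying cis-regulated reporter constructs, harvested 24 h after dosing.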
# [11] = ATG_GRE_CIS: Attagene CIS-FACTORIAL HepG2 Assay for human Glucocorticoid Response Elements (GRE) (AID 2282947); settings: HepG2 GRE cis-reporter, Attagene multiplex mRNA; actives raise or lower the signal
# How it was run: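 Transient MRTU transfection of human HepG2 liver cells; cis-regulated reporters report endogenous factors. 24 h dosing → RNA isolation → RT-PCR → 6-FAM primer extension → HpaI cut → CE fragment analysis. Bidirectional fit, DMSO negative control.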
# [12] = ATG_ISRE_CIS: Attagene CIS-FACTORIAL HepG2 Assay for human Interferon Regulatory Factor 1 (IRF1) binding to an Interferon-Stimulated Response Element (ISRE) (AID 2282948); settings: HepG2 ISRE cis-reporter (Attagene), mRNA transcription readout; actives raise or lower the signal
# How it was run: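 HepG2 cells transiently transfected with multiplexed cis-promoter reporter units; after 24 h compound exposure, reporter mRNA quantified by RT-PCR, FAM labelling, HpaI digestion and capillary electrophoresis. Bidirectional fit versus DMSO baseline.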
# [13] = ATG_M_32_CIS: Attagene CIS-FACTORIAL HepG2 Assay for M32 Transcription Factor (Internal Marker) (AID 2282949); settings: HepG2 Attagene cis-factorial M32 reporter, mRNA; actives raise or lower the signal;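 also: background control marker of the multiplexed CIS panel rather than a real target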
# How it was run: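 Fluorescent capillary electrophoresis peaks of HpaI-digested, FAM-labelled RT-PCR reporter products give the signal. Source: transiently transfected human liver HepG2 cells, 24 h after chemical dosing; bidirectional fitting against DMSO.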
# [14] = ATG_M_06_CIS: Attagene CIS-FACTORIAL HepG2 Assay for M06 Transcription Factor (Internal Marker) (AID 2282950); settings: HepG2 Attagene CIS-FACTORIAL M06 internal marker reporter; actives raise or lower the signal
# How it was run: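 Internal background marker within multiplexed cis-reporter HepG2 system. Cells transiently transfected, dosed 24 h; reporter mRNA measured by RT-PCR, HpaI digestion and capillary electrophoresis. Bidirectional fit relative to DMSO.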
# [15] = molecular target: Hepatocyte nuclear factor 6 (Homo sapiens) (UniProt Q9UBC0); test: ATG_HNF6_CIS: Attagene CIS-FACTORIAL HepG2 Assay for human Hepatocyte Nuclear Factor 6 (HNF6) (AID 2282952); settings: HepG2 Attagene cis-factorial HNF6 reporter transcription; actives raise or lower the signal
# Sequence of Hepatocyte nuclear factor 6 (Homo sapiens) (Q9UBC0 whole entry, looked up): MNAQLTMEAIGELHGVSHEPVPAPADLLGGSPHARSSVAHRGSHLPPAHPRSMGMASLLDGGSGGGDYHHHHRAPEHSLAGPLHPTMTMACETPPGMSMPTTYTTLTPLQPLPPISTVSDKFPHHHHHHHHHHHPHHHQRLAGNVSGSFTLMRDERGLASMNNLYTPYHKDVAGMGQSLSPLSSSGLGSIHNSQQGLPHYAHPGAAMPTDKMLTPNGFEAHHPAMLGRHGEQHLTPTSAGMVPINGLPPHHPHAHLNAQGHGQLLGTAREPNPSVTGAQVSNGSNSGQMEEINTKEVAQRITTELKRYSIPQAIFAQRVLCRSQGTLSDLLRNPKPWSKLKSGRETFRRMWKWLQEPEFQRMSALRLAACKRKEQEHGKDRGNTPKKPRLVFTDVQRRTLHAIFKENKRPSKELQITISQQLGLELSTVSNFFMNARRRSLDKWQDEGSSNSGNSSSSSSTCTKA
# How it was run: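 HepG2, transient MRTU transfection (cis promoters); 24 h chemical exposure; total RNA → oligo(dT) RT → PCR → 6-FAM labelling → HpaI cut → CE; bidirectional fit vs DMSO.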
# [16] = molecular target: Heat shock factor protein 1 (Homo sapiens) (UniProt Q00613); test: ATG_HSE_CIS: Attagene CIS-FACTORIAL HepG2 Assay for human Heat Shock Transcription Factor 1 (HSE) (AID 2282953); settings: HepG2 HSE cis-reporter, Attagene RNA transcription; actives raise or lower the signal
# Sequence of Heat shock factor protein 1 (Homo sapiens) (Q00613 whole entry, looked up): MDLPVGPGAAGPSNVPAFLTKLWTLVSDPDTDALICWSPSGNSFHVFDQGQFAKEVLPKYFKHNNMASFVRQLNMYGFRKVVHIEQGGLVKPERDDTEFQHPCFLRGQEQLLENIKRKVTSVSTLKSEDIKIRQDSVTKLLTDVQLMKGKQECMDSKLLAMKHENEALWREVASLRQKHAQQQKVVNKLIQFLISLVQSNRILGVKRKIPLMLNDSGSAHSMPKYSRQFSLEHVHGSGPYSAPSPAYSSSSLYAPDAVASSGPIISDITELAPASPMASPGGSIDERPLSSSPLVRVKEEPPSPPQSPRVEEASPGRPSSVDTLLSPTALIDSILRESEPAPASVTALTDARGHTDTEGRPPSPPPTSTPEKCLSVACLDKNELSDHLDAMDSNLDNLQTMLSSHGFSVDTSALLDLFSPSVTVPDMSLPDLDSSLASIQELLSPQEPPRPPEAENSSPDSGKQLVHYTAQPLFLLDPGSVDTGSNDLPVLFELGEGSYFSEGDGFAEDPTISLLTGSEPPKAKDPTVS
# How it was run: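 HepG2 cells transfected with cis-promoter reporter units sensing endogenous transcription factor activity; reporter mRNA quantified 24 h post-dose by RT-PCR and capillary electrophoresis of 6-FAM-labelled products. Bidirectional fitting against DMSO.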
# [17] = ATG_MRE_CIS: Attagene CIS-FACTORIAL HepG2 Assay for human Metal Responsive Element (MRE) (AID 2282954); settings: HepG2 MRE cis-reporter transcription, Attagene multiplex; actives raise or lower the signal
# How it was run: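 Transient MRTU transfection of HepG2 (FuGene 6); 24 h dosing; total RNA → oligo(dT) RT, PCR, 6-FAM primer extension, HpaI cut, CE. Bidirectional fit vs DMSO.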
# [18] = molecular target: Hypoxia-inducible factor 1-alpha (Homo sapiens) (UniProt Q16665); test: ATG_HIF1a_CIS: Attagene CIS-FACTORIAL HepG2 Assay for human Hypoxia Inducible Factor 1 (HIF1A) (AID 2282951); settings: HepG2 Attagene cis-factorial HIF1a reporter transcription; actives raise or lower the signal
# Sequence of Hypoxia-inducible factor 1-alpha (Homo sapiens) (Q16665 whole entry, looked up): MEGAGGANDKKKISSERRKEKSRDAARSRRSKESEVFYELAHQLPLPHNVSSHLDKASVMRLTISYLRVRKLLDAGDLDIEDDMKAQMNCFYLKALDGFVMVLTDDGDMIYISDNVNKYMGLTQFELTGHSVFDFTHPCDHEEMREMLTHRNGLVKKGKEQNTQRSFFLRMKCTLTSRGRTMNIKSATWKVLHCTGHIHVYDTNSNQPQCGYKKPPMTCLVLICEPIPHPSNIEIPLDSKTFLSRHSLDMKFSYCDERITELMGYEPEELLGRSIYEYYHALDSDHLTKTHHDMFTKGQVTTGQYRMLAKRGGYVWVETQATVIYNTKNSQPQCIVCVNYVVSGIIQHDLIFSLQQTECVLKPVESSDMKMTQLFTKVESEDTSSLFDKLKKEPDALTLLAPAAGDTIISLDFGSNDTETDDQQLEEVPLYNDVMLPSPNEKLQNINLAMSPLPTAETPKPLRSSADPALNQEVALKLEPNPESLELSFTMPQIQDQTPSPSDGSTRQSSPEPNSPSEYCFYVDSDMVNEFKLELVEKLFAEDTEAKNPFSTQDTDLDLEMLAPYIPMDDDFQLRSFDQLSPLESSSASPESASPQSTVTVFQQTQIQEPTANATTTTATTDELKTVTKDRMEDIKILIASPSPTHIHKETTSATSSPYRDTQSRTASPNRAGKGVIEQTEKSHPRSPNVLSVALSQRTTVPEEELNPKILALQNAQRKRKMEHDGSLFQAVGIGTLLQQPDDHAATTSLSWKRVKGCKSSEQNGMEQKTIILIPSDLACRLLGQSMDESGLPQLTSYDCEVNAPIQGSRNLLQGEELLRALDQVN
# How it was run: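 RT-PCR/capillary electrophoresis fluorescence readout of reporter transcripts from endogenous-TF-driven cis elements in transfected HepG2 cells, 24 h exposure; activity fitted in both directions against DMSO controls.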
# [19] = ATG_M_61_CIS: Attagene CIS-FACTORIAL HepG2 Assay for M61 Transcription Factor (Internal Marker) (AID 2282937); settings: HepG2 Attagene CIS-FACTORIAL M61 internal marker reporter; actives raise or lower the signal
# How it was run: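 Readout: fluorescent reporter mRNA fragments resolved by capillary electrophoresis after RT-PCR. Transiently transfected human HepG2 cells carried MRTU constructs reporting endogenous TF activity; 24 h chemical exposure; gain or loss of signal fitted relative to DMSO.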
# [20] = molecular target: Bile acid receptor (Homo sapiens) (UniProt Q96RI1); test: ATG_IR1_CIS: Attagene CIS-FACTORIAL HepG2 Assay for human Nuclear Receptor Subfamily 1 Group H Member 4 (NR1H4), IR1 submotif (AID 2282946); settings: IR1 reporter transcription, actives raise or lower the signal
# Sequence of Bile acid receptor (Homo sapiens) (Q96RI1 whole entry, looked up, the tested form may be a part): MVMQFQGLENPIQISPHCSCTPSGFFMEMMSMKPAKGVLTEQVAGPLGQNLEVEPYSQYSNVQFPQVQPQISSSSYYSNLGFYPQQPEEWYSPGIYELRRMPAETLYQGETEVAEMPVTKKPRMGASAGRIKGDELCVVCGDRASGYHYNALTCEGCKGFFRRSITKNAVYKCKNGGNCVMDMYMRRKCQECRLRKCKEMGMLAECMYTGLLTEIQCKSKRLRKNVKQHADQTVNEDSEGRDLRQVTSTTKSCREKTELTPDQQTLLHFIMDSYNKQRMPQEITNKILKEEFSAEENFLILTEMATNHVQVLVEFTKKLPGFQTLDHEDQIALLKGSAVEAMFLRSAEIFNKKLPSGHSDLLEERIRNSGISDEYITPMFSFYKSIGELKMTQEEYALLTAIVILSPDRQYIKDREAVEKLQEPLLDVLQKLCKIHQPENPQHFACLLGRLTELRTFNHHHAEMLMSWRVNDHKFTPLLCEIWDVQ
# How it was run: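 Cells (human HepG2) carry transiently transfected cis-promoter reporter transcription units. Compounds are incubated 24 h, total RNA is reverse-transcribed and amplified, and labelled fragments are resolved by capillary electrophoresis. Curves use DMSO as baseline.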
structure (smiles),measurement,setting,value
Cc1cc(O)c(C)c(C)c1O,outcome,[1],inactive
same,AC50,[2],37.6 µM (active)
same,outcome,[3],inactive
same,outcome,[4],inactive
same,outcome,[5],inactive
same,outcome,[6],inactive
same,outcome,[7],inactive
same,outcome,[8],inactive
same,outcome,[9],inactive
same,outcome,[10],inactive
same,outcome,[11],inactive
same,outcome,[12],inactive
same,outcome,[13],inactive
same,outcome,[14],inactive
same,outcome,[15],inactive
same,outcome,[16],inactive
same,outcome,[17],inactive
CC(=O)C1=C(C)[C@@H]2C[C@@]3(C1)[C@H](C)CC[C@H]3C2(C)C,AC50,[1],139 µM (active)
same,outcome,[2],inactive
same,outcome,[3],inactive
same,AC50,[4],100 µM (active)
same,AC50,[5],68.1 µM (active)
same,outcome,[6],inactive
same,outcome,[7],inactive
same,outcome,[8],inactive
same,outcome,[9],inactive
same,AC50,[10],166 µM (active)
same,AC50,[12],73.2 µM (active)
same,AC50,[13],148 µM (active)
same,AC50,[14],75.3 µM (active)
same,AC50,[18],131 µM (active)
same,AC50,[15],186 µM (active)
same,AC50,[16],24.5 µM (active)
same,AC50,[17],146 µM (active)
CC12CCC(C1)C(C)(C)C2O (configuration not stated),outcome,[1],inactive
same,outcome,[2],inactive
same,outcome,[3],inactive
same,outcome,[4],inactive
same,outcome,[5],inactive
same,outcome,[6],inactive
same,outcome,[8],inactive
same,outcome,[9],inactive
same,outcome,[10],inactive
same,outcome,[12],inactive
same,outcome,[13],inactive
same,outcome,[14],inactive
same,outcome,[18],inactive
same,outcome,[15],inactive
same,outcome,[16],inactive
same,outcome,[17],inactive
N#CCCCC(C#N)CCC#N (configuration not stated),outcome,[1],inactive
same,outcome,[2],inactive
same,outcome,[3],inactive
same,outcome,[4],inactive
same,outcome,[5],inactive
same,outcome,[7],inactive
same,outcome,[8],inactive
same,outcome,[9],inactive
same,outcome,[10],inactive
same,outcome,[12],inactive
same,outcome,[13],inactive
same,outcome,[18],inactive
same,outcome,[15],inactive
same,outcome,[16],inactive
same,outcome,[17],inactive
CC(=O)CCC(=O)O,outcome,[1],inactive
same,outcome,[2],inactive
same,outcome,[3],inactive
same,outcome,[4],inactive
same,outcome,[5],inactive
same,outcome,[6],inactive
same,outcome,[7],inactive
same,outcome,[8],inactive
same,outcome,[9],inactive
same,outcome,[10],inactive
same,outcome,[11],inactive
same,outcome,[12],inactive
same,outcome,[13],inactive
same,outcome,[14],inactive
same,outcome,[18],inactive
same,outcome,[15],inactive
same,outcome,[17],inactive
COC(=O)c1ccc(C(=O)OC)cc1,outcome,[1],inactive
same,outcome,[2],inactive
same,outcome,[3],inactive
same,outcome,[4],inactive
same,outcome,[5],inactive
same,outcome,[6],inactive
same,outcome,[7],inactive
same,outcome,[8],inactive
same,outcome,[9],inactive
same,outcome,[10],inactive
same,outcome,[12],inactive
same,outcome,[14],inactive
same,outcome,[18],inactive
same,outcome,[15],inactive
same,outcome,[17],inactive
C1COCO1,outcome,[1],inactive
same,outcome,[2],inactive
same,outcome,[3],inactive
same,outcome,[4],inactive
same,outcome,[6],inactive
same,outcome,[7],inactive
same,outcome,[8],inactive
same,outcome,[9],inactive
same,outcome,[10],inactive
same,outcome,[11],inactive
same,outcome,[12],inactive
same,outcome,[13],inactive
same,outcome,[14],inactive
same,outcome,[18],inactive
same,outcome,[15],inactive
same,outcome,[16],inactive
same,outcome,[17],inactive
CCC(=O)OC/C=C(\C)CCC=C(C)C,outcome,[1],inactive
same,outcome,[19],inactive
same,outcome,[3],inactive
same,outcome,[4],inactive
same,outcome,[5],inactive
same,outcome,[6],inactive
same,outcome,[7],inactive
same,outcome,[8],inactive
same,outcome,[9],inactive
same,outcome,[10],inactive
same,outcome,[20],inactive
same,outcome,[11],inactive
same,outcome,[12],inactive
same,outcome,[13],inactive
same,outcome,[18],inactive
same,outcome,[16],inactive
same,outcome,[17],inactive
O=C(O)c1ccc(C(=O)O)c(C(=O)O)c1,outcome,[1],inactive
same,outcome,[2],inactive
same,outcome,[3],inactive
same,outcome,[4],inactive
same,outcome,[5],inactive
same,outcome,[6],inactive
same,outcome,[7],inactive
same,outcome,[8],inactive
same,outcome,[9],inactive
same,outcome,[10],inactive
same,outcome,[11],inactive
same,outcome,[12],inactive
same,outcome,[13],inactive
same,outcome,[14],inactive
same,outcome,[16],inactive
same,outcome,[17],inactive

# — PubChem BioAssay (EPA / NIEHS)
